High-throughput results from PubChem BioAssay.
Pf Dd2 growth – qHTS Primary assay for Inhibitors of Plasmodium falciparum Dd2 growth in vitro; P. falciparum Dd2 growth, SYBR Green, 72 h; Potency, µM (top dose mostly 28.9 µM), for inactives: top-dose activity, negative = inhibition, hits mostly inhibitors; hit rate 4.3% among 120,000; active means well fitted inhibition curve with a large enough effect;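 further: plate controls were DMSO vehicle for no effect and reference drug for full effect; nearly all actives have a fitted effect of over 65% in size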
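Infected erythrocytes (Dd2, 0.3% parasitemia, 2.5% hematocrit final) are added to compound in RPMI-1640/Albumax II medium, grown 72 h at 37C in low oxygen, then lysed with saponin/Triton-X containing SYBR Green and read by fluorescence.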
Active calls of the source: *; [ ] = remark or other dose. This excerpt belongs to a sample that is enriched for hits. Potency means the concentration at half of the fitted maximal effect.

How did COc1ccc2[nH]cc(CCNC(=O)c3cnn(-c4ccccc4Cl)c3C3CCN(C(=O)OC(C)(C)C)CC3)c2c1 do in these assays?
Pf Dd2 growth: 5.6µM*

What do the screens show for `Cc1cccc(C(=O)N2CCC(c3n[nH]c(=O)n3Cc3ccc(F)cc3)CC2)c1`?
Pf Dd2 growth: inactive

Results for CC(=O)NC(CO)C(=O)N1CCc2[nH]nc(-c3ccc(F)c(F)c3)c2C1 (stereo not drawn) ?
Pf Dd2 growth: 5%

What do the screens show for `CCC1c2nccn2CCCN1C(=O)Cc1c(C)noc1C` (stereo not drawn)?
Pf Dd2 growth: -13%

How did O=C(NC1CCCC1)C1CCCN(c2nc(-c3ccccc3)nc3c2CCC3)C1 (stereo not drawn) do in these assays?
Pf Dd2 growth: -25%

What do the screens show for `c1ccc(O[C@H]2COCCN(c3nc4ccccc4o3)C2)nc1`?
Pf Dd2 growth: -11%[44.1 µM]

Results for Cc1noc(C)c1CCC(=O)NC(c1cnn(C)c1)C1CC(O)C1 (stereo not drawn) ?
Pf Dd2 growth: 5%

Results for CCN(C(=O)c1sc2nc3n(c(=O)c2c1C)CCCCC3)c1ccc(OC)cc1 ?
Pf Dd2 growth: -8%

What do the screens show for `Cc1cnc(CCNC(=O)Nc2ccc3c(c2)OCCO3)n1C1CC1`?
Pf Dd2 growth: -16%

Results for O=C(CCc1cc2n(n1)CCCNC2)N1CCCC(c2nnc3ccccn23)C1 (stereo not drawn) ?
Pf Dd2 growth: 3%

How did CC1(C)[C@H](Cc2cc(CN3CCCCC3)on2)C[C@@H]1NC(=O)c1ccccc1 do in these assays?
Pf Dd2 growth: -5%[44.1 µM]

Results for OC[C@@H]1O[C@H](CN(Cc2cccc(Cl)c2)Cc2cccc(Cl)c2)C(N2CCOCC2)[C@@H]1O (stereo partly drawn) ?
Pf Dd2 growth: inactive

Results for CNc1nc2c(c(C(=O)N3CCCC3)n1)CN(C(=O)C1CC(C(C)C)=NO1)CC2 (stereo not drawn) ?
Pf Dd2 growth: 11%

How did O=C1NC(=NC2CCCC2)C2(CCCN(CC3CCCCC3)C2)N1c1cc(F)cc(F)c1 (stereo not drawn) do in these assays?
Pf Dd2 growth: 4.5µM*

How did CC(=O)Nc1ccc(CN2CCC3(CC2)NC(=O)c2ccccc2O3)cc1 do in these assays?
Pf Dd2 growth: inactive

Results for CS(=O)(=O)N(C1CCOCC1)C1CN(C(=O)COc2ccccc2)C1 ?
Pf Dd2 growth: -19%

Results for Cc1cn2nnc(C(=O)NCc3ccc4c(c3)OCO4)c2c(=O)[nH]1 ?
Pf Dd2 growth: 6.3µM*

What do the screens show for `Cc1ccc(-c2ncc(C(=O)N(C)Cc3nc(CC(C)C)no3)c(=O)[nH]2)cc1`?
Pf Dd2 growth: -1%

What do the screens show for `Cc1ccccc1Nc1c(-c2ccsc2)nc2c(C)cccn12`?
Pf Dd2 growth: inactive

Results for COc1ccc(C(=O)N2CCC3(CC2)CN[S+](=O)([O-])c2cccnc2O3)cc1 ?
Pf Dd2 growth: 41%

Results for CN1C(=O)Cc2cc(S(=O)(=O)N3CCN(c4ccc(Cl)cc4)CC3)ccc21 ?
Pf Dd2 growth: -1%

Results for COc1cc(OC)c(NC(=O)COc2ccccc2-c2nnc(-c3ccccc3)o2)cc1Cl ?
Pf Dd2 growth: 12%

What do the screens show for `Cn1cc(C2CCN(C(=O)c3c(Cl)cc(Cl)cc3Cl)CC2)c2ccccc21`?
Pf Dd2 growth: 8.9µM*

Results for O=C(NCCc1ccco1)C1CC(=O)N(c2n[nH]c3cccc(F)c23)C1 (stereo not drawn) ?
Pf Dd2 growth: inactive

What do the screens show for `COc1ccccc1-c1cn2c(n1)CO[C@@H](CNC(=O)c1cccnc1)C2`?
Pf Dd2 growth: 7%[44.1 µM]

What do the screens show for `O=C1NC(=NC2CCCCC2)C2(CCN(CC3CCCCC3)CC2)N1c1cc(F)cc(F)c1`?
Pf Dd2 growth: 10%

What do the screens show for `COc1ccc(-c2noc(CC3CCN(C(=O)c4ccccc4C)CC3)n2)cc1`?
Pf Dd2 growth: -8%

What do the screens show for `O=C(c1ccsc1)N1CCN(c2cc(-c3cccs3)[nH]n2)CC1`?
Pf Dd2 growth: inactive

Results for CCOc1ccccc1NC(=O)CSc1nc2c(c(=O)[nH]1)CCC2 ?
Pf Dd2 growth: inactive

What do the screens show for `COc1ccc(NC(=O)c2cn(CC(C)C)c(=O)c3cc(OC)c(OC)cc23)cc1Cl`?
Pf Dd2 growth: 11µM*

What do the screens show for `CN1CCN(C(=O)c2cc3c(s2)CCN(C(=O)c2ccc(Cl)cc2)C3)CC1`?
Pf Dd2 growth: 11µM*

How did CC(C)CCN1C(=O)CC[C@]2(C(=O)N3CCN(c4ccc(F)cc4)CC3)CCCC[C@@H]12 do in these assays?
Pf Dd2 growth: 10µM*

What do the screens show for `O=C1NC2(CCCN(C(=O)c3ccccc3F)C2)COc2ccccc21` (stereo not drawn)?
Pf Dd2 growth: -22%

What do the screens show for `CC(C)N[C@H]1C[C@@H](Cc2cc(COc3ccccc3)on2)C1(C)C`?
Pf Dd2 growth: 11µM*

What do the screens show for `CCOC(=O)c1sc(NC(=O)C2c3ccccc3Oc3ccccc32)c(C#N)c1C`?
Pf Dd2 growth: -18%

Results for COc1ccccc1NC(=O)CSc1nc(-c2ccc(C(C)(C)C)cc2)c(C#N)c(=O)[nH]1 ?
Pf Dd2 growth: 10µM*

Results for COC(=O)c1ccc2nc(CO[C@H]3CN(Cc4cccnc4)C[C@H]3F)[nH]c2c1 ?
Pf Dd2 growth: -21%[44.1 µM]

What do the screens show for `CC(C)CCNC(=O)CCC1CCN(C(=O)c2ccccc2F)CC1`?
Pf Dd2 growth: -24%

What do the screens show for `C=C[C@H]1CN2CC[C@H]1C[C@@H]2CNC(=O)c1ccc(N(C)C)cc1`?
Pf Dd2 growth: -5%[44.1 µM]

Results for O=C(c1ccccc1Cl)N1CCCC(c2nn(-c3ccccc3)c(=O)[nH]2)C1 (stereo not drawn) ?
Pf Dd2 growth: inactive

What do the screens show for `CN1CC(=O)N(C2CCNCC2)Cc2c(NC3CCCCC3)ncnc21`?
Pf Dd2 growth: -28%

How did CSc1ccc(-c2ccc3c(c2)C(=O)N2CCN(C(=O)CC(C)(C)C)C[C@@H]2C(=O)N3)cc1 do in these assays?
Pf Dd2 growth: 5.6µM*

What do the screens show for `COCc1nc(N(C)Cc2ccccc2)ncc1C(=O)O`?
Pf Dd2 growth: 22%

How did Cc1ccc(CNS(=O)(=O)c2c(C(=O)N3CCC(C)CC3)c(C)n(C)c2C)cc1 do in these assays?
Pf Dd2 growth: 12%

Results for Cn1cccc1CN1CC(Oc2ccc3c(c2)OCO3)C1 ?
Pf Dd2 growth: -4%[44.1 µM]

Results for CCOCCN1C(=O)COC[C@@H]1[C@H](O)c1ccc(NC(=O)CC(C)(C)C)cc1 ?
Pf Dd2 growth: -15%[44.1 µM]

Results for COc1ccc(CN2C[C@@H]3[C@H](C2)N(CC(C)C)C(=O)C(C)(C)[S+]3(=O)[O-])cc1O ?
Pf Dd2 growth: 24%[44.1 µM]

Results for CCCCn1c(SCC(=O)Nc2cccc(OC)c2)nc2c(sc3ccccc32)c1=O ?
Pf Dd2 growth: inactive

How did FC(F)(F)c1cccc2c(N3CCC4(CCCN4Cc4ncc[nH]4)CC3)ccnc12 do in these assays?
Pf Dd2 growth: 10µM*

How did c1ccc(CNC[C@H]2Cn3c(-c4ccc5c(c4)OCCO5)cnc3CO2)cc1 do in these assays?
Pf Dd2 growth: 11µM*

How did CC(C)CCN1CCC2(C1)C(=NC1CCCCC1)NC(=O)N2c1cccnc1 (stereo not drawn) do in these assays?
Pf Dd2 growth: 77%

What do the screens show for `CC1(c2ccccc2)N(Cc2ccc(O)cc2)C(=O)OC12CCN(C(=O)c1cnccn1)CC2` (stereo not drawn)?
Pf Dd2 growth: inactive

Results for CC(=O)Nc1ccc(CN2CCC3(CC2)CC(c2cccnc2)=NO3)cc1 ?
Pf Dd2 growth: -8%

Results for O=C(c1ccc(F)cc1)N1CCC(C(=O)O)(c2ccccc2)CC1 ?
Pf Dd2 growth: 3%
